We go through 32 molecules from PubChem BioAssay (NCI).

Several values for one entry are separate records, joined by “and”; a condition that tells them apart may be missing. Identical values can stand only once. The panel holds about 83,000 compounds, 20% with a hit somewhere; the sample as a whole holds those more often.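 Each cell line was grown in a 96-well plate and treated with one concentration of compound for 48 hours. Values below 10 were considered active.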 Activity calls are given as the source filed them.

One assay has as its system SN12C renal. The experiment in a line: NCI-60 one-dose screen, 48 h (100 = growth as untreated, 0 = no growth, -100 = all killed). To be noted: 10 µM unless noted.
For the molecule `Cc1cc(O)c(C(C)C)cc1S(=O)(=O)O` (tested in a mixture with another compound), the growth was 92.4% (inactive) and 22.6% (inactive) and 102% (inactive).
The same measure, in the same setting: to `Oc1c(CN2CCCCC2)ccc2cccnc12` belongs 58.2% (inactive) and 59.2% (inactive); to `NS(=O)(=O)c1cc2c(cc1Cl)NC(C(Cl)Cl)NS2(=O)=O` (configuration not stated), 93.2% (inactive) and 103% (inactive).
Same read-out and setting: to `COc1cc2nc(N3CCN(C(=O)C4COc5ccccc5O4)CC3)nc(N)c2cc1OC` (configuration not stated) belongs 88.1% (inactive) and 83% (inactive) and 99.7% (inactive).

Another assay concerns UO-31 renal. The assay is described as above. To be noted: 10 µM unless noted.
Turning to `O=C(O)C1(C(=O)O)CCC1.[NH2-].[NH2-].[Pt+2]`, the growth was 75.6% (inactive) and 103% (inactive).
Same read-out and setting: to `CC1(C)[C@@H](OC(=O)CCC(=O)O)CC[C@]2(C)[C@H]3C(=O)C=C4[C@@H]5C[C@@](C)(C(=O)O)CC[C@]5(C)CC[C@@]4(C)[C@]3(C)CC[C@@H]12` belongs 102% (inactive) and -96.1% (active).
Still for that read-out and setting: to `CCNC(=O)Nc1ccc(-c2nc3c(c(N4CCOC[C@@H]4C)n2)CCN(C2COC2)C3)cc1` belongs 21.8% (inactive) and -6.18% (active); to `O=C1C2=C(C(=O)c3ccccc31)C(O)(S(=O)(=O)O)C(O)(S(=O)(=O)O)C1N=CC=CC21` (configuration not stated), 42.2% (inactive) and -0.599% (active).
As for `COc1ccc2c(=O)cc(-c3ccccc3)[nH]c2c1`, the growth was 41.7% (inactive) and 8.7% (active).
Still for that read-out and setting: to `COc1cc(Nc2nc3ccccc3nc2NS(=O)(=O)c2ccc(NC(=O)c3ccc(C)c(OC)c3)cc2)cc(OC)c1` belongs 12.2% (inactive) and -20% (active).
For the molecule `COc1cc(-c2nccc3cc4c(cc23)OCO4)cc(OC)c1OC`, the growth was 50.8% (inactive) and 44.4% (inactive).
The same measure, in the same setting: then `CCN(CC)CCC(CNc1ccnc2cc(Cl)ccc12)c1ccc(OC)cc1` (configuration not stated), with -5.93% (active) and -3.07% (active); and `CC(=O)Nc1ccc(O)cc1`, with 84.3% (inactive) and 98% (inactive) and 90% (inactive); and `c1ccc2c(CC3=NCCN3)cccc2c1`, with 97.6% (inactive) and 98.7% (inactive).
Same read-out and setting: to `Cc1nn(-c2ccc(Cl)cc2)c2ncnc(N/N=C/c3ccccc3O)c12` belongs 35.2% (inactive) and -11.4% (active); to `CCN(CC)C(=S)SSC(=S)N(CC)CC`, 63.3% (inactive) and 90.7% (inactive).
The same measure, in the same setting: then `Nc1nc(SC/C=C/CCl)c2[nH]cnc2n1`, with 87% (inactive) and 94.3% (inactive); and `CC1CCCC(=O)O1` (configuration not stated), with 92.8% (inactive) and 76.7% (inactive).
For the molecule `c1ccc(NCc2ccc3c(c2)OCO3)cc1`, the growth was 78.7% (inactive) and 83% (inactive).
For the molecule `CN(Cc1ccccc1)Cc1ccccc1`, the growth is 93% (inactive).
As to `O=[N+]([O-])c1ccc(N/N=C\c2cc(Br)ccc2O)nc1`, the growth is -6.22% (active) and -11.8% (active).
Same read-out and setting: then `O=C(Nc1ccc(Br)cc1)c1cc(Br)ccc1O`, with -12.3% (active) and 0.207% (active).
Same read-out and setting: to `CN(C)c1ccc(C(=C2C=CC(=[N+](C)C)C=C2)c2ccccc2Cl)cc1` belongs -28.9% (active) and -12.3% (active); to `O=C(Cc1cccc2ccccc12)N/N=C/c1ccc2c(c1)CCC2`, 63.3% (inactive); to `O=C(O)C1C2C=CC(C2)C1C(=O)O` (configuration not stated), 87.9% (inactive) and 96.5% (inactive) and 94.4% (inactive).
The same measure, in the same setting: to `COc1cc(C(=O)c2ccc3c(c2)OCO3)cc(OC)c1OC` belongs 16.2% (inactive) and 37.6% (inactive); to `O=C(CCc1ccc(O)cc1)N/N=C/c1cc(Br)ccc1O`, 19.5% (inactive); to `CC(=O)Oc1cc(C(=O)O)cc(OC(C)=O)c1OC(C)=O`, 96.7% (inactive) and 98.2% (inactive).
Turning to `Cn1c(=O)c2[nH]c(CCCCCCCCc3nc4ccccc4[nH]3)nc2n(C)c1=O`, the growth was 73.9% (inactive) and 74.9% (inactive).
On the same count and under the same terms, then `O=C1c2ccccc2C(=O)N1/N=C/c1ccc2c(c1)OCO2`, with 81.2% (inactive).
For `S=C1SCN(Cc2ccccc2)CN1Cc1ccccc1`, the growth was 26.7% (inactive).
Still for that read-out and setting: to `Cc1ccc(-c2noc(CC(=O)c3ccc([N+](=O)[O-])cc3)n2)cc1` belongs 89.6% (inactive).
